Rows were chosen to be rich in hits. Some 9.4% of all compounds tested hit in one or more screens of this group.
FLuc counter: qHTS profiling assay for firefly luciferase inhibitor/activator using purifed enzyme and Km concentrations of substrates (counterscreen for miR-21 project). Potency, µM (doses to about 57.5 µM), hits mostly inhibitors. actives 6.9% (n = 360,000). Luciferin 4-monooxygenase (Photinus pyralis), P08659. purified FLuc, Km substrates, luminescence inhibition; note: nearly all actives have a fitted effect of over 55% in size
Target sequence (P08659 whole entry, looked up): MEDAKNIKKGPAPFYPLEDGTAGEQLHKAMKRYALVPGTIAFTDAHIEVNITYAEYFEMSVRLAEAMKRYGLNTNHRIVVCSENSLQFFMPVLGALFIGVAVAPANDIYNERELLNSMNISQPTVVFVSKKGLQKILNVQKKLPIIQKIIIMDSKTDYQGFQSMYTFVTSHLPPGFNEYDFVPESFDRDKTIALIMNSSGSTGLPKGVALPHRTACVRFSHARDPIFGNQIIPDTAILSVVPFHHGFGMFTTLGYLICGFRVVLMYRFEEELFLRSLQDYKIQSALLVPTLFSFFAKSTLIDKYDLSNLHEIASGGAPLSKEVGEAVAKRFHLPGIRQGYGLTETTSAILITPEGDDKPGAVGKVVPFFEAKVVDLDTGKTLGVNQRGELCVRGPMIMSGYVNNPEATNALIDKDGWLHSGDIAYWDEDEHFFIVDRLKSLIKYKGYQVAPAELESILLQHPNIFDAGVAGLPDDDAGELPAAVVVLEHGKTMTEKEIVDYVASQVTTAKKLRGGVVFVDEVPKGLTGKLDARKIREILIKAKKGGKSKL
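Biochemical qHTS of compounds, final roughly 60 µM downward over six points, against 10 nM purified firefly luciferase using Km concentrations of substrates (10 uM D-luciferin, 10 uM ATP) in Tris acetate pH 7.5 buffer; luminescence output.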
SMN2 splice enh: qHTS Assay for Enhancers of SMN2 Splice Variant Expression | HEK293 SMN2-luciferase splicing reporter, luminescence, 30-36 h | Potency, µM (doses to about 46.1 µM), most hits filed as activators | actives 2.8% (n = 210,000) | AID 1458, 2008; note: nearly all actives have a fitted effect of over 55% in size
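HEK293 cells carry an SMN2 […]–luciferase reporter in which exon 7 inclusion puts luciferase in frame. Cells were plated 10-12 h before compound addition, then incubated 30-36 h at 37C. ONE-Glo luminescence was read; sodium butyrate at 4.5 mM final served as control.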
Rab9 prom act: qHTS Assay for Rab9 Promoter Activators; AID 485297, 2010; Potency, µM (highest dose often 9.22 µM), actives largely listed as activators; Huh7 Rab9 promoter-luciferase reporter, luminescence, 24 h; actives 2.8% (n = 320,000); note: nearly all actives have a fitted effect of over 60% in size
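Huh7 reporter line, Rab9 promoter upstream of luciferase. Compound exposure 24 h at 37 °C in reduced-serum medium with 10% FBS. Read-out: luminescence.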
ELG1 genotoxic: qHTS screen for small molecules that induce genotoxicity in human embryonic kidney (HEK293T) cells expressing luciferase-tagged ELG1; HEK293T ELG1-luciferase reporter, luminescence, 16 h; Potency, µM (top dose mostly 46 µM), hits mostly activators; actives 1.3% (n = 330,000); note: nearly all actives have a fitted effect of over 60% in size
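Genotoxicity was scored as increased ELG1-luciferase reporter signal, measured by ONE-Glo luminescence (30 min, room temperature). Compound or vehicle exposure of the HEK293T reporter cells lasted 16 hr at 37°C.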
ELG1 repair inh: qHTS screen for small molecules that inhibit ELG1-dependent DNA repair in human embryonic kidney (HEK293T) cells expressing luciferase-tagged ELG1. HEK293T ELG1-luciferase reporter, luminescence, 16 h; DNA damage induced by 5-fluorouridine. Potency, µM (highest dose often 46.1 µM), usual class: inhibitors. actives 2.3% (n = 330,000); note: nearly all actives have a fitted effect of over 55% in size
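HEK293T cells expressing luciferase-tagged ELG1 (2,000/well) received 5-Fluorouridine plus compound or DMSO for 16 hr at 37 °C. Luciferase was read by ONE-Glo luminescence after 30 min at room temperature.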
NPC1 promoter act: qHTS Assay for NPC1 Promoter Activators. Huh7 NPC1 promoter luciferase reporter, 24 h. Potency, µM (titrated, usually from 9.22 µM), hits mostly activators. actives 2.4% (n = 320,000). AID 485313, 2010; note: nearly all actives have a fitted effect of over 60% in size
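Stable NPC1-promoter luciferase Huh7 line; cpd (DMSO) 24 h, 37 °C, 5% CO2; Amplite luciferase reagent 10 min RT; luminescence readout. qHTS format.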
A number is an active result. Calls come from the whole dose curve; as a rule, active = well fitted curve in the direction sought with a large enough effect; inconclusive = small, poorly fitted or top-dose-only effect, or another doubt; inactive = no such curve, though single readings can be large; an effect the other way counts as inactive or inconclusive.

For CC(C)c1ccc2[nH]c(O)c(N=NC(=O)c3cccc(S(=O)(=O)Nc4ccccc4Cl)c3)c2c1 the results were FLuc counter inactive, SMN2 splice enh inactive, Rab9 prom act inactive, ELG1 genotoxic inactive, ELG1 repair inh inactive and NPC1 promoter act inactive.
CCOC(=O)c1ccc(NC(=O)c2nc[nH]c2C(=O)NCCCCNC(=O)c2[nH]cnc2C(=O)Nc2ccc(C(=O)OCC)cc2)cc1 was read as FLuc counter inactive, Rab9 prom act inactive, ELG1 genotoxic inactive, ELG1 repair inh inconclusive and NPC1 promoter act inactive.
`O=[N+]([O-])c1ccc(C[n+]2cccc3ccc4cccnc4c32)cc1` gave FLuc counter inactive, Rab9 prom act inactive, ELG1 genotoxic inactive, ELG1 repair inh 7.3µM and NPC1 promoter act inactive.
`CC(C)NC(=O)C1CCN(C(=O)c2cc3sccc3n2Cc2ccc(F)cc2)CC1` gave FLuc counter inactive, SMN2 splice enh inactive, Rab9 prom act inactive, ELG1 genotoxic inactive, ELG1 repair inh 18µM and NPC1 promoter act inactive.
For CCc1ccc(-c2nc(CN3CCCC(C(=O)N4CCN(c5cc(Cl)ccc5C)CC4)C3)c(C)o2)cc1 (centres undefined) the results were FLuc counter inactive and SMN2 splice enh inactive.
`Fc1ccccc1Cn1nnc(-c2ccc3c(c2)OCO3)n1` gave FLuc counter 2.1µM, SMN2 splice enh 13µM, Rab9 prom act 1.1µM, ELG1 genotoxic inconclusive, ELG1 repair inh inconclusive and NPC1 promoter act 2µM.
For Cc1cc2cc(CCNC(=O)c3cccc([N+](=O)[O-])c3)c(=O)[nH]c2cc1C the results were FLuc counter inactive, SMN2 splice enh inactive, Rab9 prom act inactive, ELG1 genotoxic inactive, ELG1 repair inh 23µM and NPC1 promoter act inactive.
For CCCNc1nc(C)nc2c1cnn2CCc1ccccc1 the results were FLuc counter inactive, SMN2 splice enh inactive, Rab9 prom act inactive, ELG1 genotoxic inconclusive, ELG1 repair inh inconclusive and NPC1 promoter act inactive.
For COc1cc2c(cc1OC)-c1cc(NC3CCCCCCC3)nc(=O)n1CC2 the results were FLuc counter inconclusive, SMN2 splice enh inactive, Rab9 prom act inactive, ELG1 genotoxic inactive, ELG1 repair inh inactive and NPC1 promoter act inactive.
Screening CCN(CC)c1ccc(/C=C/c2nc3ccccc3s2)cc1 returned FLuc counter 0.601µM, SMN2 splice enh inactive, Rab9 prom act inactive, ELG1 genotoxic 0.461µM, ELG1 repair inh inconclusive and NPC1 promoter act inconclusive.
`Cc1csc2nc(-c3cccc(NS(C)(=O)=O)c3)cn12` gave FLuc counter 27µM.
`Cc1ccc(C(=O)Nc2ncc(C)s2)s1` gave FLuc counter 0.85µM, Rab9 prom act inconclusive, ELG1 genotoxic inconclusive, ELG1 repair inh inconclusive and NPC1 promoter act 0.45µM.
`Cc1ccccc1-n1nc(CO)c(C(=O)NCc2cccs2)n1` gave FLuc counter inactive and SMN2 splice enh inactive.
For Nc1ccccc1SCc1cn2ccccc2n1 the results were FLuc counter 6.7µM, SMN2 splice enh 11µM, Rab9 prom act 1.8µM, ELG1 genotoxic inconclusive, ELG1 repair inh inconclusive and NPC1 promoter act 2.2µM.
For Nc1ccc(-c2nc3cc(N)ccc3n2CCO)cc1 the results were FLuc counter inactive, Rab9 prom act inactive, ELG1 genotoxic inactive, ELG1 repair inh inactive and NPC1 promoter act inactive.
For CC(C)(C)c1cnnn1-c1ccc(/C=N/Nc2ccc([N+](=O)[O-])cc2)cc1 the results were FLuc counter inactive, SMN2 splice enh inactive, Rab9 prom act inconclusive, ELG1 genotoxic inactive, ELG1 repair inh inconclusive and NPC1 promoter act inactive.
Screening COc1cc(-c2nn3c(C4CCCCC4)nnc3s2)cc(OC)c1OC returned FLuc counter inactive, SMN2 splice enh inactive, Rab9 prom act inactive, ELG1 genotoxic inactive, ELG1 repair inh 5.8µM and NPC1 promoter act inactive.
